Among the test systems are T-47D breast; BT-549 breast; SW-620 colon; MCF7 breast; HCT-116 colon; KM12 colon; MDA-MB-435 melanoma; HCC-2998 colon.
Test in all cases: NCI-60 one-dose screen, 48 h (100 = growth as untreated, 0 = no growth, -100 = all killed)
Common to all, as to settings: 10 µM unless noted

About 83,000 compounds went through this panel and 20% of them were active in at least one assay; those are over-represented in the sample as a whole.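 Values shown are percent growth following 48 h exposure of cells in 96-well plates to a single concentration of compound; below 10 was considered active.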 Unmarked numbers belong to inactive results. Activity calls are given as the source filed them.

With `O=C1/C(=C/c2ccc(OCCCOc3ccc(Cl)cc3)cc2)N=C2SCCCN12`, the growth with T-47D breast was 50.5%; with BT-549 breast it was 72.1%; in the test on SW-620 colon, 102%; in the test on MCF7 breast it was 69.5%; in the test with HCT-116 colon it was 45.8%; in the test on KM12 colon it was 70.8%.
Consider `Cc1ccc(C2Oc3ccccc3C3CC(c4cccs4)=NN32)cc1` (stereo not given), for which the growth is 86.6% in the test with BT-549 breast; 103% with MDA-MB-435 melanoma; 102% with SW-620 colon; 80.4% with MCF7 breast; 99.9% in the test with HCT-116 colon; 98.7% with HCC-2998 colon. Besides, the growth in the test on KM12 colon was 94.3%.
With `CCOC(=O)c1c(C)oc2ncnc(N3CCN(C(=O)COc4ccc(SC)cc4)CC3)c12`, the growth in the test with T-47D breast was 61.7%; with BT-549 breast, 90.8%; with SW-620 colon it was 102%; in the test with MCF7 breast it was 92.6%; in the test on HCT-116 colon it was 91.6%; in the test on HCC-2998 colon, 110%. For the same compound, the growth in the test with KM12 colon was 95.6%.
Regarding `CCOC(=O)n1cc(-c2nonc2-c2cn(C)c3ncccc23)c2ccccc21`, the growth was 15.2% in the test with T-47D breast; 87.9% in the test with BT-549 breast; 76.6% in the test on SW-620 colon; 35% in the test on MCF7 breast; 80.4% in the test with HCT-116 colon; 89.6% in the test on HCC-2998 colon. Further, in the test on KM12 colon, the growth is 66.5%.
For the compound `COc1ccc(C2CC(c3ccc(Cl)cc3)=NN2/C=C2\SC(=S)N(NC(=O)Cc3ccccc3Nc3c(Cl)cccc3Cl)C2=O)cc1` (stereo not given), the growth with T-47D breast is 49.5%; in the test with BT-549 breast it was 79%; in the test on SW-620 colon, 90%; in the test with MCF7 breast it was 74.1%; in the test with HCT-116 colon, 56.3%; in the test on HCC-2998 colon it was 90.4%. For the same compound, the growth in the test with KM12 colon is 85.4%.
Regarding `C#CCOc1ccc2ncnc(NCc3cccc(NC(=O)CCl)c3)c2c1`, the growth is 46.6% [8.25 µM] in the test with BT-549 breast; 53.4% [8.25 µM] with MDA-MB-435 melanoma; 19.9% [8.25 µM] in the test on SW-620 colon; 15.5% [8.25 µM] in the test on MCF7 breast; 14.6% [8.25 µM] in the test on HCT-116 colon; 99.7% [8.25 µM] in the test on HCC-2998 colon. For the same compound, the growth in the test on KM12 colon was 59.7% [8.25 µM].
`O=C(Cc1ccccc1Nc1c(Cl)cccc1Cl)NN1C(=O)/C(=C/c2ccc(Br)cc2)SC1=S`: the growth is 105% in the test with BT-549 breast; 107% in the test with MDA-MB-435 melanoma; 98.5% in the test with SW-620 colon; 100% in the test with MCF7 breast; 103% in the test with HCT-116 colon; 106% in the test on HCC-2998 colon. Besides, in the test on KM12 colon, the growth is 107%.
For the compound `O=C1C=C(O)C(=O)C(CC2=C(O)C(=O)C=C(O)C2=O)=C1O`, the growth in the test on T-47D breast is 104%; in the test with MDA-MB-435 melanoma it was 100%; with SW-620 colon, 97.8%; in the test on MCF7 breast it was 105%; with HCT-116 colon, 106%; in the test on HCC-2998 colon, 97.2%. In the test with KM12 colon, the growth was 104%.
For `CC(C)CSc1nc(N)nc2c1ncn2C1OC(CO)C(O)C1O` (stereo not given), the growth is 106% in the test on T-47D breast; 91% with MDA-MB-435 melanoma; 94.4% in the test with SW-620 colon; 99.5% in the test with MCF7 breast; 102% in the test on HCC-2998 colon; 96.7% with KM12 colon.
As to `COc1ccc2c(c1)O/C(=C\c1cccc(OCC(=O)Nc3nc4c(s3)CCCC4)c1)C2=O`, the growth is 58.4% in the test with T-47D breast; 105% in the test with BT-549 breast; 89.1% in the test on SW-620 colon; 86.1% in the test on MCF7 breast; 77.7% in the test on HCT-116 colon; 82% with KM12 colon.
In the case of `COc1cc2nc(N3CCCC3)nc(NCCc3ccccc3)c2cc1OC`, the growth in the test with T-47D breast is 80.8%; with BT-549 breast it was 82.6%; in the test on SW-620 colon it was 0.907% (active); in the test on MCF7 breast, 35.4%; in the test with HCT-116 colon, 2.87% (active); in the test with HCC-2998 colon it was 70.6%. The growth in the test on KM12 colon was 96.3%.
As for `COc1cc(C)c(C2C(C#N)=C(N)Oc3n[nH]c(-c4cccs4)c32)cc1C(C)C` (stereo not given), the growth in the test on T-47D breast is 84.4%; with BT-549 breast, 102%; in the test on SW-620 colon, 101%; with MCF7 breast, 91.5%; in the test on HCT-116 colon it was 103%; in the test on HCC-2998 colon, 93.5%. In the test with KM12 colon, the growth was 98.6%.
Regarding `O=c1cc(CSc2nnc(SCc3cc(=O)oc4c3ccc3ccccc34)o2)c2ccc3ccccc3c2o1`, the growth in the test on BT-549 breast is 107%; with MDA-MB-435 melanoma, 112%; in the test with SW-620 colon, 98.1%; with MCF7 breast, 93.7%; with HCT-116 colon it was 104%; in the test with HCC-2998 colon, 101%. Also, the growth in the test with KM12 colon is 98.2%.
For `COc1cc2c(cc1OC)C(Sc1ccc(SC)cc1)c1c(nc(N)c(C#N)c1N)O2` (stereo not given), the growth in the test with BT-549 breast is -73.9% (active); in the test with MDA-MB-435 melanoma, -90.8% (active); in the test with SW-620 colon, -68.9% (active); in the test on MCF7 breast it was -51.2% (active); with HCT-116 colon it was -86.8% (active); in the test with HCC-2998 colon it was -84.9% (active). Besides, the growth with KM12 colon is -72% (active).
On to `Cn1ccnc1C(=O)/C=C/c1ccccc1`, for which the growth in the test with T-47D breast was 18.4%; in the test on MDA-MB-435 melanoma, 10.8%; with SW-620 colon, 5.92% (active); in the test on MCF7 breast it was 2.27% (active); in the test with HCT-116 colon it was 9.05% (active); in the test on KM12 colon it was -20.6% (active).
As for `Cc1ncc(C(=O)Nc2ccc(CN3CCN(C)CC3)c(C(F)(F)F)c2)cc1C#Cc1cnc2cccnn12`, the growth with T-47D breast is 40%; with BT-549 breast, -10.8% (active); in the test with SW-620 colon, -5.14% (active); in the test with MCF7 breast, 2.92% (active); with HCT-116 colon, 0.541% (active); in the test on HCC-2998 colon, 11.1%. The growth with KM12 colon is -0.978% (active).
For the compound `O=C(COc1ccc(/C=C2\CSc3ccccc3C2=O)cc1)Nc1nccs1`, the growth was 112% in the test with BT-549 breast; 65.4% in the test on MDA-MB-435 melanoma; 17.3% in the test on SW-620 colon; 6.72% (active) in the test with MCF7 breast; 48.2% in the test with HCT-116 colon; 103% with HCC-2998 colon. Further, the growth with KM12 colon was 13.8%.
`CCc1c(Nc2ccccc2C)nc(N)[nH]c1=O`: the growth in the test with T-47D breast was 114%; with BT-549 breast, 102%; with SW-620 colon, 106%; in the test with MCF7 breast it was 97%; with HCT-116 colon, 98.4%; in the test with HCC-2998 colon it was 101%. Further, the growth in the test with KM12 colon was 104%.
Turning to `O=C1NC(=S)NC(=O)C1CC(=O)n1c(-c2ccccc2)nc2ccccc21`, the growth is 95.3% in the test with T-47D breast; 100% in the test with BT-549 breast; 98.6% in the test with SW-620 colon; 80.4% with MCF7 breast; 104% with HCT-116 colon; 104% in the test on HCC-2998 colon. Further, the growth in the test on KM12 colon is 101%.
As for `CCOc1cc2c(cc1OCC)C(c1cc(OC)c(O)cc1Cl)NCC2` (stereo not given), the growth in the test on T-47D breast was 85.4%; with BT-549 breast, 102%; in the test on SW-620 colon, 99.3%; with MCF7 breast, 93.5%; in the test with HCT-116 colon it was 76.3%; in the test on HCC-2998 colon it was 63.2%. The growth in the test on KM12 colon is 88.9%.
As for `COC[C@H](C)n1c(C2CCOCC2)nc2cnc3cc(-c4c(C)noc4C)c(OC)cc3c21`, the growth was 37.9% with T-47D breast; 69.2% with BT-549 breast; 64.3% with SW-620 colon; 22.5% in the test on MCF7 breast; 46.8% in the test on HCT-116 colon; 56.6% with HCC-2998 colon. Moreover, the growth with KM12 colon was 54%.
For `CSc1nc(Nc2cccc(NC(=O)/C(C#N)=C/c3c(Cl)cccc3Cl)c2)c(C#N)c(-c2cccc([N+](=O)[O-])c2)n1`, the growth is 37.6% with T-47D breast; 71.6% with BT-549 breast; 38.1% in the test on SW-620 colon; 11.3% with MCF7 breast; 35.6% in the test with HCT-116 colon; 60.8% with HCC-2998 colon. In the test with KM12 colon, the growth is 78.3%.
Turning to `O=C1c2cc3c(cc2-c2c1c1ccc(F)cc1c(=O)n2C[C@H](O)[C@@H](O)[C@H](O)CO)OCO3`, the growth in the test with T-47D breast is -4.06% (active); with BT-549 breast it was -21.3% (active); in the test with SW-620 colon it was 7.68% (active); with MCF7 breast it was 4.18% (active); in the test with HCT-116 colon it was 9.8% (active); in the test on HCC-2998 colon, -8.31% (active). Also, the growth in the test with KM12 colon was 7.39% (active).
For `c1ccc(-c2cc3n4c(-c5ccccc5)nn(-c5ccccc5)c4cnc-3n2)cc1`, the growth was 54.2% with T-47D breast; 60.4% in the test on MDA-MB-435 melanoma; 52.2% with SW-620 colon; 50.6% in the test with MCF7 breast; 30.9% with HCT-116 colon; 83.9% with HCC-2998 colon. Further, the growth with KM12 colon was 70.6%.
As for `Cn1cc(C(=O)c2nc(-c3c[nH]c4ccc(Br)cc34)no2)c2cc(F)ccc21`, the growth in the test with T-47D breast was 89.7%; in the test with BT-549 breast, 95.7%; with SW-620 colon it was 95.3%; in the test with MCF7 breast it was 82.1%; in the test with HCT-116 colon it was 104%; with HCC-2998 colon, 97.5%. Also, the growth in the test on KM12 colon was 96.3%.
With `Cc1nc2c3c(-c4ccccc4)c(-c4ccccc4)oc3ncn2n1`, the growth in the test on BT-549 breast is 101%; with MDA-MB-435 melanoma, 100%; in the test with SW-620 colon, 96.9%; with MCF7 breast, 101%; with HCT-116 colon, 88.5%; in the test on HCC-2998 colon it was 96.2%. In addition, the growth in the test on KM12 colon is 99.3%.
Take `CC(C)(C)CC(C)(C)c1ccc(OCCOCC[N+](C)(C)Cc2ccccc2)cc1`: the growth was -7.78% (active) in the test with T-47D breast; -81.1% (active) in the test on MDA-MB-435 melanoma; -39.2% (active) with SW-620 colon; -80.4% (active) with MCF7 breast; -27.9% (active) in the test on HCT-116 colon; -32.5% (active) in the test on HCC-2998 colon. Moreover, the growth with KM12 colon was -91.3% (active).

The record behind these values is PubChem BioAssay (NCI).
